Values joined by “and” are separate entries in the source; they are usually repeats but may differ in a detail not shown here. Identical values can stand only once. Results filed as inconclusive are left out. Active and inactive are the calls of the source. Calls follow the shape of the dose curve; as a rule, active = well fitted curve in the direction sought with a large enough effect; inconclusive = small, poorly fitted or top-dose-only effect, or another doubt; inactive = no such curve, though single readings can be large; an effect the other way counts as inactive or inconclusive.
Tests used:
[1] = target: Cytochrome P450 2D6 (Homo sapiens) (UniProt P10635); assay: qHTS Assay for Inhibitors and Substrates of Cytochrome P450 2D6 (AID 891); conditions: recombinant CYP2D6, luciferin-ME EGE luminescence; series mostly up to 11.4 µM; also: nearly all actives have a fitted effect of over 60% in size; also: potency is read from the fitted curve at half-maximal effect;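 as to activity change, negative = inhibition: luciferin methyl ether substrate demethylated by CYP2D6 with NADPH regeneration; % is scaled to controls: 0 for no effect and ±100 for the full control effect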
Chain of Cytochrome P450 2D6 (Homo sapiens) (P10635 whole entry, looked up): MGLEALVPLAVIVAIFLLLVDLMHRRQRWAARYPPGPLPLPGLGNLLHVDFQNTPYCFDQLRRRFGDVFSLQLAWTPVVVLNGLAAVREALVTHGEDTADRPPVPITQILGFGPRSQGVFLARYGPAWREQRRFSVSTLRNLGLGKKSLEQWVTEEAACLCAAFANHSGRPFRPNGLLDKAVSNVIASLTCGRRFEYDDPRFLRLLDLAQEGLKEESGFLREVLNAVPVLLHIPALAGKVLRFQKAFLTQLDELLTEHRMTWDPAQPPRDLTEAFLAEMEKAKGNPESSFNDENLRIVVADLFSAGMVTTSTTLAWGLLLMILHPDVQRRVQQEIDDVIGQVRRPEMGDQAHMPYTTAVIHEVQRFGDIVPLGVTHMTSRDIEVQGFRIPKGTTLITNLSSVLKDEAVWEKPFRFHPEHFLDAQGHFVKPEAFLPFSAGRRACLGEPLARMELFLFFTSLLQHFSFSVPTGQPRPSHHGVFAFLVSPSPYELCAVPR
In short: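 Human CYP2D6 (5 nM) with 30 uM Luciferin-ME EGE (at Km) in 100 mM KPO4, compound preincubated 10 min, then NADPH regeneration system for 60 min at room temperature. Luciferin read by luminescence; normalized to 1.43 uM quinidine.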

[2] = target: ATP-dependent 6-phosphofructokinase (Trypanosoma brucei brucei) (UniProt O15648); assay: qHTS Assay to Find Inhibitors of T. brucei phosphofructokinase: hit validation (AID 492961); also: % is scaled to controls: 0 for no effect and ±100 for the full control effect; conditions: T. brucei PFK, ADP-Glo luminescence; series mostly up to 51.4 µM
Chain of ATP-dependent 6-phosphofructokinase (Trypanosoma brucei brucei) (O15648 whole entry, looked up): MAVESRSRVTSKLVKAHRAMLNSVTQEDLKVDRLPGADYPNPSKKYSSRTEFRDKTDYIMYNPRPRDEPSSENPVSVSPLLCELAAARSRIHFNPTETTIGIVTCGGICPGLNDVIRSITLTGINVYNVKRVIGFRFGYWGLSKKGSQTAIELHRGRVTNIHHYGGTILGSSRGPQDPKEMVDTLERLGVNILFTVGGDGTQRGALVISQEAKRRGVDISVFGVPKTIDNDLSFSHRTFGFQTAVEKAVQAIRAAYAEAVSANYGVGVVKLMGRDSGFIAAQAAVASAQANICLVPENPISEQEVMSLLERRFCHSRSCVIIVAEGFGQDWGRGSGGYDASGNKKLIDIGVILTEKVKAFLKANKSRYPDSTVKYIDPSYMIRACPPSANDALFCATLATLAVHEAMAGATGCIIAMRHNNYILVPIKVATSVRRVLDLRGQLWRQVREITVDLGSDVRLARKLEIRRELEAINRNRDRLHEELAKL
In short: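 Luminescence from ADP-Glo reports ADP generated as T. brucei PFK (1.25 nM) phosphorylates 0.5 mM fructose-6-phosphate using 0.1 mM ATP. Reactions ran 45 min at room temperature, pH 8.0.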

[3] = target: Luciferin 4-monooxygenase (Photinus pyralis) (UniProt P08659); assay: Biochemical firefly luciferase enzyme assay for NPC (AID 624030);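 also: purified P. pyralis luciferase at 10 nM with luciferin and ATP substrate; 0% = DMSO and -100% = full luciferase inhibition by PTC124 control; nearly all actives have a fitted effect of over 70% in size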; conditions: purified P. pyralis luciferase, luminescence, 5 min; series mostly up to 58.6 µM
Chain of Luciferin 4-monooxygenase (Photinus pyralis) (P08659 whole entry, looked up): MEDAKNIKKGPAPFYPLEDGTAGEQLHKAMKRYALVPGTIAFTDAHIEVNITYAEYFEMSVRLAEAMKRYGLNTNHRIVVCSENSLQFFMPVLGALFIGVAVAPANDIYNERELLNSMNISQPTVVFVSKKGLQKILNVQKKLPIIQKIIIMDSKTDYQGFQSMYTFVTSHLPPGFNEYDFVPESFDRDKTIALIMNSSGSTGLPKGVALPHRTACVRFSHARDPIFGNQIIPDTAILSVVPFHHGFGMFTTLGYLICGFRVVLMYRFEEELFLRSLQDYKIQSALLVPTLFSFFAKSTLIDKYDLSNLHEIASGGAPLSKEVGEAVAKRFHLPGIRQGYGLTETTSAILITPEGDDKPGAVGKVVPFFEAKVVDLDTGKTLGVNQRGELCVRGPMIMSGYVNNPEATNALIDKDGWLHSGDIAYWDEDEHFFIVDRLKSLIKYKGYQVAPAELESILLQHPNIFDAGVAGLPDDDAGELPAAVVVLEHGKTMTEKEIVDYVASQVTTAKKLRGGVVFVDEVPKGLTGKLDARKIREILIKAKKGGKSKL
In short: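 Purified P. pyralis luciferase at 10 nM in 50 mM Tris Acetate (final), luminescence read within 5 minutes of enzyme addition to compounds. Activity normalised to PTC124 versus DMSO; concentration-response curves classed by r2, magnitude and activity.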

[4] = S16 Schwann cell viability assay (CellTiter-Glo assay) (AID 624031); conditions: S16 rat Schwann cells viability, 24 h; series mostly up to 57.5 µM;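 also: native untransfected S16 rat Schwann cells; cellular ATP luminescence as a viability measure; plate controls were DMSO-treated cells for no effect and cell-free wells for full effect; nearly all actives have a fitted effect of over 70% in size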
In short: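 Concentration-effect curves come from CellTiter-Glo luminescence of S16 rat Schwann cells after 24 h compound exposure. Each reading was normalized to DMSO wells (0%) and wells without cells, and curves were ranked by r2 and response magnitude.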

[5] = S16 Schwann cell PMP22 intronic element firefly luciferase assay (AID 624032); conditions: S16 rat Schwann cells, PMP22 element FLuc, 24 h; series mostly up to 57.5 µM; also: nearly all actives have a fitted effect of over 30% in size; also: potency is read from the fitted curve at half-maximal effect;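 as to activity change, negative = inhibition: plate controls were DMSO for no effect and PTC124 positive control mean for full effect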
In short: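 Rat S16 Schwann cells stably carrying firefly luciferase driven by a PMP22 intronic element, in 10% FBS, treated 24 h at 37 C. ONE-Glo luminescence normalized to PTC124 control and DMSO (0%); curves classed by r2, magnitude and activity.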

[6] = qHTS profiling for inhibitors of Plasmodium falciparum proliferation (AID 504749); also: nearly all actives have a fitted effect of over 60% in size; also: potency is read from the fitted curve at half-maximal effect;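 as to activity, negative = inhibition: 0% = DMSO vehicle and full inhibition = artemisinin control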; conditions: P. falciparum in erythrocytes, SYBR Green DNA, 72 h
In short: (§1)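 Readout was DNA-dye fluorescence from lysed cultures, ex 485/em 535 nm. Parasitized red cells had grown 72 h with compound; data scaled between 0.29 uM artemisinin and DMSO wells and corrected using vehicle-only plates.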

[7] = test system: 7G8; assay: as above; conditions: P. falciparum in erythrocytes, SYBR Green DNA, 72 h; series mostly up to 28.7 µM
In short: as §1

[8] = test system: AS120; assay: as above; conditions: P. falciparum in erythrocytes, SYBR Green DNA, 72 h; series mostly up to 28.7 µM
In short: as §1

[9] = test system: CP203; assay: as above; conditions: P. falciparum in erythrocytes, SYBR Green DNA, 72 h; series mostly up to 28.7 µM
In short: as §1

[10] = test system: CP238; assay: as above; conditions: P. falciparum in erythrocytes, SYBR Green DNA, 72 h; series mostly up to 28.7 µM
In short: as §1

[11] = test system: CP335; assay: as above; conditions: P. falciparum in erythrocytes, SYBR Green DNA, 72 h; series mostly up to 28.7 µM
In short: as §1

[12] = test system: DFO2036; assay: as above; conditions: P. falciparum in erythrocytes, SYBR Green DNA, 72 h; series mostly up to 28.7 µM
In short: as §1

[13] = test system: DIV30; assay: as above; conditions: P. falciparum in erythrocytes, SYBR Green DNA, 72 h; series mostly up to 28.7 µM
In short: as §1

[14] = test system: Dd2; assay: as above; conditions: P. falciparum in erythrocytes, SYBR Green DNA, 72 h; series mostly up to 28.7 µM
In short: as §1

[15] = test system: ICS; assay: as above; conditions: P. falciparum in erythrocytes, SYBR Green DNA, 72 h; series mostly up to 28.7 µM
In short: as §1

[16] = test system: P94_40; assay: as above; conditions: P. falciparum in erythrocytes, SYBR Green DNA, 72 h; series mostly up to 28.7 µM
In short: as §1

[17] = test system: TAB165; assay: as above; conditions: P. falciparum in erythrocytes, SYBR Green DNA, 72 h; series mostly up to 28.7 µM
In short: as §1

[18] = test system: W2; assay: as above; conditions: P. falciparum in erythrocytes, SYBR Green DNA, 72 h; series mostly up to 28.7 µM
In short: as §1

[19] = qHTS Assay for Identification of Small Molecule Antagonists for Thrombopoietin (TPO) Signaling Pathway (AID 918); conditions: TPO-dependent cell signaling reporter, antagonist mode; also: potency is read from the fitted curve at half-maximal effect; nearly all actives have a fitted effect of over 60% in size
In short: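 Murine Ba/F3 cells stably expressing human TPO receptor and a Glycoprotein IIb promoter–luciferase reporter were IL-3-starved overnight, treated with compounds plus TPO (26 pM final, its EC50) for 24 hrs at 37 C, then read by luminescence.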

[20] = target: Cytochrome P450 3A4 (Homo sapiens) (UniProt P08684); assay: qHTS Assay for Inhibitors and Substrates of Cytochrome P450 3A4 (AID 884); conditions: recombinant CYP3A4, Luciferin-PPXE luminescence; series mostly up to 57.1 µM; also: nearly all actives have a fitted effect of over 50% in size; also: potency is read from the fitted curve at half-maximal effect; as to activity change, negative = inhibition: % is scaled to controls: 0 for no effect and ±100 for the full control effect
Chain of Cytochrome P450 3A4 (Homo sapiens) (P08684 whole entry, looked up): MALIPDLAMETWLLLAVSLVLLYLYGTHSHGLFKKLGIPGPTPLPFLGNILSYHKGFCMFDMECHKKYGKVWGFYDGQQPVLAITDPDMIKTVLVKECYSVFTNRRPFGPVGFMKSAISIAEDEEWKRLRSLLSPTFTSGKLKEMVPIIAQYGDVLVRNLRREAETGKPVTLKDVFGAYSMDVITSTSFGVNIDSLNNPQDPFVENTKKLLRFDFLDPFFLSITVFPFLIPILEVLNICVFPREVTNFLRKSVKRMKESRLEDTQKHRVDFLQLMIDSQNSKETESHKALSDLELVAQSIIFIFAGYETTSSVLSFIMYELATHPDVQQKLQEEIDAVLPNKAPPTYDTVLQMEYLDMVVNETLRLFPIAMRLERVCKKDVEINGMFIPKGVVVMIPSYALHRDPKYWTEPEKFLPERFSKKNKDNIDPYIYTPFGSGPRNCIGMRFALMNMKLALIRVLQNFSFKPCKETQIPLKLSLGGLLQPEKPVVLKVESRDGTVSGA
In short: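 20 nM human CYP3A4 with 25 uM Luciferin-PPXE (at KM) in 200 mM KPO4, preincubated 10 min with compound; NADPH regeneration started a 60 min RT reaction. Luciferin detected by luminescence, normalized to 57 uM ketoconazole as full inhibition.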

[21] = at 28.7 µM (top of the series), parasite line A
[22] = at 28.7 µM (top of the series), parasite line B

CCNc1ncc2nc(CCc3ccccc3)c(=O)n(C)c2n1
active: Potency [1] 1.58 µM

C[C@H]1C[C@@H]2[C@H]3CCC4=CC(=O)C=C[C@@]4(C)[C@@]3(Cl)[C@@H](O)C[C@]2(C)[C@]1(OC(=O)c1ccco1)C(=O)CCl
inactive: outcome [2] | outcome [3] | Potency [4] | Potency [5]
active: Potency ([6]; parasite line B) 3.16 µM | Potency [7] 1.78 µM | Potency [8] 3.55 µM | Potency [9] 5.73 µM | Potency [10] 3.55 µM | Potency [11] 5.73 µM | Potency [12] 4.47 µM | Potency [13] 6.42 µM | Potency [14] 3.55 µM | Potency [15] 3.55 µM | Potency [16] 3.55 µM | Potency [17] 3.55 µM | Potency [18] 3.61 µM

C=C[C@@]1(C)CC(=O)[C@@]2(O)[C@@]3(C)[C@H](O)CCC(C)(C)[C@@H]3[C@H](O)[C@H](OC(C)=O)[C@]2(C)O1
inactive: Potency [1]

C[C@@]12CCC(=O)C=C1CC[C@H]1[C@H]3CC[C@](O)(C(=O)CO)[C@]3(C)CC[C@@H]12
inactive: Potency [1]

CC[C@@H]1CN2CCc3cc(OC)c(OC)cc3[C@H]2C[C@@H]1C[C@H]1NCCc2cc(OC)c(OC)cc21
inactive: Potency [1]

CC(C)[C@H]1C(=O)C(C(N)=O)=C(O)[C@]2(O)C(=O)C3=C(O)c4c(O)ccc(N(C)C)c4C[C@H]3C[C@@H]12
active: Potency [19] 2.51 µM

C[C@@H]1C[C@H]2[C@H]3C[C@@H](F)C4=CC(=O)C=C[C@]4(C)[C@@]3(Cl)[C@@H](O)C[C@@]2(C)[C@@H]1C(=O)COC(=O)C(C)(C)C
active: Potency [7] 4.47 µM | Potency [11] 12 µM | Potency [14] 12.6 µM | Potency [15] 6.31 µM | Potency [18] 10.7 µM
inactive: outcome [2] | outcome [3] | Potency [4] | Potency [5] | activity, negative = inhibition [6, 21] 0.272% | activity, negative = inhibition [6, 22] -10.2% | Potency [8] | Potency [9] | Potency [10] | Potency [12] | Potency [13] | Potency [16] | Potency [17]

N[C@@H](C(=O)O)[C@H](O)C(=O)O
inactive: Potency [1]

CCn1cc(C(=O)O)c(=O)c2ccc(Cc3ccccc3)nc21
inactive: Potency [1]

COc1cc2nc(N(C)CCCNC(=O)[C@@H]3CCCO3)nc(N)c2cc1OC
inactive: outcome [2] | outcome [3] | Potency [4] | Potency [5] | activity, negative = inhibition ([6]; at 12.8 µM (top of the series), parasite line A) 3.61% | activity, negative = inhibition ([6]; at 12.8 µM (top of the series), parasite line B) 7.55% | Potency [7] | Potency [8] | Potency [9] | Potency [10] | Potency [11] | Potency [12] | Potency [13] | Potency [14] | Potency [15] | Potency [16] | Potency [17] | Potency [18]

O=C(O)[C@H]1C[C@H](C(=O)O)N1
inactive: Potency [1]

CO/N=C(\C(=O)N[C@@H]1C(=O)N2C(C(=O)[O-])=C(C[N+]3(C)CCCC3)CS[C@@H]12)c1csc(N)n1
inactive: outcome [2] | outcome [3] | Potency [4] | Potency [5] | activity, negative = inhibition [6, 21] 2.78% | activity, negative = inhibition [6, 22] 10.9% | Potency [7] | Potency [8] | Potency [9] | Potency [10] | Potency [11] | Potency [12] | Potency [13] | Potency [14] | Potency [15] | Potency [16] | Potency [17] | Potency [18]

O=C(Nc1ccccc1)N1CCC2(CC1)CCN(C(=O)c1ccco1)CC2
inactive: Potency [20]

N[C@H](CS(=O)O)C(=O)O
inactive: Potency [1]

Nc1ccn([C@H]2CC[C@H](CO)O2)c(=O)n1
inactive: Potency [1]

N=C(N)SCc1cccc2c(=O)cc(-c3ccccc3)oc12
active: Potency [1] 2.51 µM

Cc1ccc(C)c(C(=N)c2ccccc2Cc2ccccc2)c1
active: Potency [20] 3.98 µM

C=CCN1CCc2c(cc(O)c(O)c2Cl)[C@H](c2ccccc2)C1
inactive: Potency [20]

O=S(=O)(NCCNC/C=C\c1ccc(Br)cc1)c1cccc2cnccc12
active: Potency [19] 10 µM

N[C@H](COP(=O)(O)O)C(=O)O
inactive: Potency [1] | outcome [2] | outcome [3] | Potency [4] | Potency [5] | activity, negative = inhibition [6, 21] 15.2% | activity, negative = inhibition [6, 22] 6.94% | Potency [7] | Potency [8] | Potency [9] | Potency [10] | Potency [11] | Potency [12] | Potency [13] | Potency [14] | Potency [15] | Potency [16] | Potency [17] | Potency [18]

C[C@@]12C(=O)OC(=O)[C@@]1(C)[C@H]1CC[C@@H]2O1
inactive: Potency [1]
active: Potency [19] 3.16 µM

COc1cc2nc(N3CCN(C(=O)OCc4ccccc4)[C@H](C(=O)NC(C)(C)C)C3)nc(N)c2cc1OC
active: Potency [20] 3.98 µM | Potency [19] 12.6 µM

Cc1cn([C@H]2C=C[C@H](CO)O2)c(=O)[nH]c1=O
inactive: Potency [1]

COC(=O)[C@](C)(N)Cc1ccc(O)cc1
inactive: Potency [20]

Cc1cc(O)c(C(C)C)cc1N=Cc1ccccc1O
active: Potency [20] 3.16 µM

C=C(NC(=O)C(=C)NC(=O)c1csc(C2=N[C@@H]3c4csc(n4)[C@@H]4NC(=O)c5csc(n5)[C@@H]([C@](C)(O)[C@H](C)O)NC(=O)[C@@H]5CSC(=N5)/C(=C/C)NC(=O)[C@@H]([C@H](C)O)NC(=O)c5csc(n5)[C@]3(CC2)NC(=O)[C@@H](C)NC(=O)C(=C)NC(=O)[C@@H](C)NC(=O)[C@@H]([C@@H](C)CC)N[C@H]2C=Cc3c([C@H](C)O)cc(nc3[C@@H]2O)C(=O)O[C@H]4C)n1)C(N)=O
active: Potency [5] 8.7 µM | Potency [7] 3.16 µM | Potency [11] 2.28 µM | Potency [14] 1.12 µM | Potency [15] 3.16 µM | Potency [17] 2.82 µM | Potency [18] 1.61 µM
inactive: outcome [2] | outcome [3] | Potency [4]

OC1CC2CC[C@H](C1)N2CCCN1c2ccccc2Sc2ccc(Cl)cc21 (some centres undefined)
active: Potency [1] 0.0631 µM

O[C@H](CN1CCN(c2cccc(Cl)c2)CC1)C(c1ccccc1)c1ccccc1
inactive: Potency [20]

CC(C)(C)[C@@]1(O)CCN2C[C@@H]3c4ccccc4CCc4cccc(c43)[C@@H]2C1
active: Potency [1] 79.4 nM and 501 nM | Potency [19] 12.6 µM

CC[C@H](C)[C@@H]1O[C@]2(CC[C@@H]1C)C[C@H]1C[C@H](CC=C(C)[C@@H](O[C@H]3C[C@H](OC)[C@H](O[C@H]4C[C@H](OC)[C@H](O)[C@H](C)O4)[C@H](C)O3)[C@@H](C)C=CC=C3CO[C@@H]4[C@@H](O)C(C)=C[C@H](C(=O)O1)[C@@]34O)O2
active: Potency [19] 12.6 µM

NC(N)=Nc1nc2ccc([N+](=O)[O-])cc2[nH]1
inactive: activity change, negative = inhibition [20] 107% [at 11.4 µM]

From PubChem BioAssay (NCATS)
